In the library only some 2.2% were active in any assay of this set; here they are far more common.
S2 tox – cell viability loss in ATXN counter-screen. S2 cells (HEK-293 line with an ATXN2-luciferase reporter) viability, CellTiter-Fluor protease fluorescence, 24 h. Potency, µM (titrated, usually from 56.7 µM), most hits filed as cytotoxic. 0.49% of 400,000 active. AID 651635; further: potency means the concentration at half of the fitted maximal effect; nearly all actives have a fitted effect of over 40% in size
ATXN2 expr inh – ATXN2 expression inhibition; HEK-293 ATXN2-luciferase reporter, luminescence, 24 h; Potency, µM (highest dose often 57 µM), inactives show top-dose activity change, negative = inhibition, most hits filed as inhibitors; 0.72% of 360,000 active; further: potency means the concentration at half of the fitted maximal effect; on the % scale 0 is the no-effect control and ±100 the full control effect; nearly all actives have a fitted effect of over 55% in size
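ATXN2-luciferase reporter cells (luciferase flanked by upstream and downstream ATXN2 gene portions) were treated 24 h at 37 °C with compounds at up to 57 uM. SteadyGlo luminescence gave expression; GF-AFC fluorescence gave viability.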
IDH1 R132H inh – inhibitors of human mutant IDH1 R132H; O75874; IDH1-R132H enzyme, NADPH consumption, diaphorase/resazurin fluorescence; Potency, µM (highest dose often 76.6 µM), without a hit: at the highest dose activity change, negative = inhibition, hits mostly inhibitors; 0.093% of 390,000 active; AID 602179; further: potency means the concentration at half of the fitted maximal effect; on the % scale 0 is the no-effect control and ±100 the full control effect; nearly all actives have a fitted effect of over 65% in size
Target sequence (O75874 whole entry R132H, stated change not applied): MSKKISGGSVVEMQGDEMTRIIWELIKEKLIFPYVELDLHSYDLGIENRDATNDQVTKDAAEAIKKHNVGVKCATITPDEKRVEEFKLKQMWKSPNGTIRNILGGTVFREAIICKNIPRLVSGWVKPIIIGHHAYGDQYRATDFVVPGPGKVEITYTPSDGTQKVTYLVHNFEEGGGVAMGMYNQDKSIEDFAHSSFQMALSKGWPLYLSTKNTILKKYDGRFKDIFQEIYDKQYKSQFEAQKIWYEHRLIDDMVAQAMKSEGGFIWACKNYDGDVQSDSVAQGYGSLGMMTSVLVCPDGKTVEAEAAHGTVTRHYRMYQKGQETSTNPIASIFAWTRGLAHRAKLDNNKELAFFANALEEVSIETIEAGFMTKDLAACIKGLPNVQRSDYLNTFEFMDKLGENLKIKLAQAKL
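IDH1-R132H (0.5 ug/mL dispensed) in pH 7.5 Tris buffer was preincubated 30 min with compound, then given a substrate mix of 0.016 mM NADPH and 2 mM alpha-KG for 80 min at room temperature; remaining NADPH was read by diaphorase/resazurin fluorescence.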
TGFb inhibitor – inhibitors of TGF-b signaling. HepG2 CAGA-GFP TGF-b/SMAD3 reporter, GFP fluorescence, 18 h; TGF-beta stimulated, 500 pg/mL final. Potency, µM (series often up to 46.1 µM), for inactives: at the top dose activity, negative = inhibition, actives largely listed as inhibitors. 1.2% of 410,000 active. AID 588855; further: potency means the concentration at half of the fitted maximal effect; on the % scale 0 is the no-effect control and ±100 the full control effect; nearly all actives have a fitted effect of over 65% in size
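GFP signal (ex488/em500-530) from TGF-beta-stimulated HEPG2 CAGA-GFP cells, 500 pg/mL final, 18 h at 37 degrees C in DMEM plus 1% FBS, normalized to unstimulated and DMSO-stimulated controls.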
LDHA block – LDHA (human) enzyme inhibition | 0.15% of 480,000 active | purified LDHA, NADH/diaphorase-resazurin fluorescence; hits give low values | activity change, % (values are at about 110 or 230 µM); in the data active means activity change below about -30%; inconclusive means mostly about -25% to -30%;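 further: plate controls were DMSO wells for no effect and wells without enzyme for full effect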
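Human LDH5 at 2 nM final in Tris HCl pH 7.4 with 0.06 mM NADH and 0.2 mM pyruvate, reacted 5 minutes at room temperature. Remaining NADH coupled via diaphorase/resazurin; resorufin fluorescence read at 0 and 20 minutes, normalized to enzyme-free and DMSO wells.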
HepG2 viability – HepG2 cytotoxicity, counter-screen for TGF-b inhibitors; HepG2 CAGA-GFP viability, ATP luminescence, 18 h; 0.76% of 410,000 active; AID 588856; Potency, µM (doses to about 46.1 µM), for the others: top-dose activity change, negative = cytotoxicity, actives largely listed as cytotoxic; further: potency means the concentration at half of the fitted maximal effect
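CellTiter-Glo luminescence gave cytotoxicity after 18 hours at 37 degrees C. The cells were HepG2 CAGA-GFP in 1% FBS DMEM, stimulated with 500 pg/mL TGF-beta after compound addition. %Activity was normalised to no-cell wells (complete cell-killing) and DMSO (no toxicity), and curves were fitted and classified.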
Starred values were filed as active, the others as inactive; i = inactive; ? = inconclusive; nt = no result given. Unless noted, the call rests on the fitted dose curve; in most records, active means well fitted curve in the direction sought with a large enough effect; inconclusive means small, poorly fitted or top-dose-only effect, or another doubt; inactive means no such curve, though single readings can be large; an effect the other way counts as inactive or inconclusive.

SMILES	S2 tox	ATXN2 expr inh	IDH1 R132H inh	TGFb inhibitor	LDHA block	HepG2 viability
COc1ccc2cc(C(=O)NCCOc3ccccc3F)c(C)nc2c1	nt	nt	nt	nt	-4	nt
O=C(COc1ccc(S(=O)(=O)NC2CCCCC2)cc1Cl)NCC1CCCO1 (configuration not stated)	i	0%	12%	-13%	0	8%
CCOc1cc(S(=O)(=O)N2CCCC2)ccc1Cl	i	-4%	3%	-13%	-5	-4%
Cc1cccc(CSc2cn(CC(=O)N3CCCC3)c3ccccc23)c1	nt	nt	0%	?	7	-44%
Cc1c(Cl)cccc1NC(=S)N(CCN(C)C)C(C)c1ccccn1 (configuration not stated)	?	-3%	25%	-16%	1	2%
O=C(Nc1cccc(C(F)(F)F)c1)C1Cc2c(-c3cccc(F)c3)ccnc2O1 (configuration not stated)	?	?	nt	?	0	-19%
COc1ccccc1CN1CCN(C(=O)c2ccncc2)CC1	i	-6%	12%	17%	-30*	-2%
O=[N+]([O-])c1cc(F)c2cccnc2c1O	?	nt	6%	?	13	16µM*
Fc1ccc(-c2nc3n(n2)Cc2ccccc2-3)cc1	i	52%	12%	?	-4	8.9µM*
NS(=O)(=O)c1ccc(CCNC(=O)CCc2ccccc2)cc1	i	-4%	1%	40%	6	11%
Cc1ccc(-n2[nH]c(C)c(/C=N/n3c(C)nc4ccccc4c3=O)c2=O)cc1	i	-23%	0%	3%	5	6.3µM*
c1ccc(-c2csc3ncnc(Sc4nnnn4-c4ccccc4)c23)cc1	nt	nt	nt	11µM*	3	-85%
CN(CCCc1cnc[nH]1)C(=S)NCCCN(Cc1ccc(Cl)cc1)c1ccc(Br)cn1	nt	nt	nt	7.1µM*	-5	-91%
CCOC(=O)N1CCN(S(=O)(=O)c2ccc(C(=O)N(CCCN(C)C)c3nc4ccc(CC)cc4s3)cc2)CC1	i	?	0%	0%	-1	-13%
CC1CCN(S(=O)(=O)c2ccc3c(c2)oc(=O)n3CC(=O)NC(C)c2ccccc2)CC1 (configuration not stated)	i	-36%	-1%	?	-3	-22%
Cc1ccc(Nc2cc(C)nn2-c2nc(C)cc(=O)[nH]2)cc1	2µM*	1.1µM*	-5%	2.2µM*	-5	-27%
Cc1ccc(S(=O)(=O)N2CCN(Cc3cc(Br)ccc3O)CC2)cc1	i	-27%	?	10µM*	-3	1%
O=C(N/N=C/c1ccccn1)c1cc(-c2ccc3ccccc3c2)n[nH]1	?	?	10%	?	-34*	-13%
O=C(O)CC(SCC(=O)NC1CCCc2ccccc21)C(=O)O (configuration not stated)	i	1%	9%	5%	-6	-1%
Cc1[nH]c2ccccc2c1SCC(=O)NNC(=O)Nc1ccc(OC(F)(F)F)cc1	i	0%	-7%	?	-3	10%
CCc1cccc(-n2nnc(-c3nsc(NC(=O)c4cccs4)n3)c2C)c1	nt	nt	-3%	?	-9	16µM*
c1ccc(CN(CCN2CCOCC2)Cc2ccccc2)cc1	i	-6%	-8%	7%	-10	3%
CCCCCCN1C[C@@H](n2cc(C3CC3)nn2)[C@H](O)C[C@@H]1c1ccc(OC)cc1	20µM*	?	2%	?	2	-7%
O=C(NC(c1cccnc1)C(F)(F)F)c1cc(COc2ccc3c(c2)CCCC3)on1 (configuration not stated)	?	-17%	-7%	11µM*	1	-26%
CN1CCN(C(c2ccc(Cl)cc2)c2cc(Cl)c3cccnc3c2O)CC1 (configuration not stated)	?	?	-13%	?	1	25µM*
SMILES	S2 tox	ATXN2 expr inh	IDH1 R132H inh	TGFb inhibitor	LDHA block	HepG2 viability
O=C(CSc1nc2nc[nH]c2c(=O)[nH]1)Nc1ccccc1F	nt	nt	nt	nt	-2	nt
CCN(CC)c1ccc2nc3c4ccccc4c(=O)cc-3oc2c1	i	107%	11%	-2%	-1	-7%
CN1N=C(N)c2cn(C3OC(COP(=O)(O)O)C(O)C3O)c3ncnc1c23 (configuration not stated)	i	16%	1%	0.28µM*	-32*	-41%
Cc1cc2c(cc(C(=O)OCC(=O)NC3CCCCC3)n2C)o1	i	20%	-2%	-7%	-9	-2%
O=C(NCc1ccc2c(c1)OCO2)c1nn(-c2ccccc2)c(=O)c2ccccc12	i	-23%	1%	5%	6	-27%
O=C1/C(=C\c2ccccc2)CN(C(=O)CCN2CCCCC2)C/C1=C/c1ccccc1	?	?	3%	16µM*	3	-106%
NS(=O)(=O)c1ccc(N/N=C/c2c(F)c(F)c(F)c(F)c2F)c([N+](=O)[O-])c1	nt	nt	nt	nt	1	nt
COC(=O)c1ccc(/C=N/NS(=O)(=O)c2cc(C)ccc2C)cc1	?	8%	2%	-3%	-4	-17%
CC(C)C[C@H](NC(=O)c1[nH]cnc1C(=O)N[C@@H](Cc1ccccc1)C(=O)OC(C)(C)C)C(=O)OC(C)(C)C	nt	?	7%	11µM*	2	-31%
N/C(=N\OC(=O)c1ccccc1Cl)c1ccccn1	i	16µM*	5%	3%	-1	-61%
CCCc1sc(N/N=C/c2ccccn2)nc1-c1ccc(Br)cc1	nt	2.8µM*	6%	?	-1	-17%
O=C(Nc1ccc(-n2cccn2)cc1)C1CCCCN1Cc1cccc2cccnc12 (configuration not stated)	?	?	-5%	?	-7	-19%
CC(C)NC(=O)CNC(=O)c1n[nH]c(=O)c2ccccc12	nt	nt	nt	nt	-1	nt
COc1ccc(CNC(=S)NCc2ccc(OC(C)C)cc2)cc1	i	-9%	1%	-18%	-5	18µM*
Cc1[nH]n(-c2ccc(Br)cc2)c(=O)c1C=Nc1ccc(S(=O)(=O)Nc2nccs2)cc1	i	1%	4%	?	-5	-71%

Compound activity as filed in PubChem.
